Screening results as filed in PubChem.
INS-1E GSIS act: primary screen for activators of insulin secretion dependent on glucose, INS-1E cells, GLuc reporter luminescence | INS-1E GLuc reporter insulin secretion, 2-3 h | activation, % at 16.6 µM | actives 0.61% (n = 370,000) | AID 743287;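 active = lowest replicate activation of at least 40%, so every replicate reaches that level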
Env fusion inh: blocks HIV Env-driven cell-cell fusion | inhibition, % at 12.3 µM | HeLa-JRFL Env/CEM21 cell fusion, luciferase | AID 651610 | actives 1.1% (n = 360,000);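 active = mean replicate inhibition score of at least 50 and every replicate individually at or above 50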
MITF TRPM1 HTS: activators of MITF-driven TRPM1 promoter activity in SK-MEL-5 cells; actives 0.75% (n = 300,000); SK-MEL-5 TRPM1-promoter luciferase, 24 h; % of positive control, neutral wells = 0; AID 588334; activation, % at 12.5 µM;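 active = mean activation of at least 80% with every replicate also reaching 80%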
Wnt act: activators of Wnt/beta-catenin signaling | Wnt/beta-catenin reporter cell assay, activator, plate reader | activation, % at 9.35 µM | actives 1.2% (n = 300,000) | AID 743398; in the data active = activation above about 30%, passing the limit was not always enough
F508del corr: CFTR F508del correction in bronchial cells | CFBE cells, YFP halide quenching; stimulated with forskolin plus potentiator P3; % fluorescence drop versus neutral controls | activity (quench increase), % at 7.58 µM | actives 0.36% (n = 350,000);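 active = mean added fluorescence quench of at least 8% versus neutral control, with both replicates also reaching 8%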;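 also: cells transiently co-express mutant CFTR-F508del with the halide-sensitive YFP; corrector assay measuring rescue of mutant channel to the surface after 24 h compound exposure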
Each line names hits and unclear results; the compound was inactive in the other large screens; [ ] = remark or other dose. Sampled rows, rich in hits. Any-hit rate of the full collection: about 2.7%.

CN(C)c1ccc2nc3ccc(=O)cc-3sc2c1	Env fusion inh 65.8 (no result: INS-1E GSIS act, MITF TRPM1 HTS)
CCCNC(=O)[C@@H]1[C@@H](CO)[C@@H]2Cn3c(cccc3=O)[C@@H]2N1C(=O)C1CCC1	none (no result: Env fusion inh, MITF TRPM1 HTS, Wnt act)
C[C@@H]1CN([C@H](C)CO)C(=O)c2cccc(NS(=O)(=O)c3ccc(Cl)cc3)c2O[C@H]1CN(C)C	none (no result: Env fusion inh, MITF TRPM1 HTS, Wnt act)
O=C(N[C@@H]1CC[C@H](CCn2cc(C3(O)CCCC3)nn2)O[C@@H]1CO)c1ccccc1F	none (no result: MITF TRPM1 HTS, Wnt act)
CCCNC(=O)N1C[C@H](O)COC[C@H]2O[C@H](CC(=O)N[C@@H]3CCN(Cc4ccccc4)C3)CC[C@@H]21	none (no result: MITF TRPM1 HTS, Wnt act)
CN(Cc1cccs1)c1ncnc2sccc12	Env fusion inh 70 (no result: INS-1E GSIS act, Wnt act, F508del corr)
NS(=O)(=O)c1ccc(NC(=S)Nc2ccc(S(=O)(=O)N3CCCC3)cc2)cc1	none (no result: F508del corr)
COc1ccc(NC(=O)Nc2ccc3c(c2)C(=O)N([C@@H](C)CO)C[C@H](C)[C@H](CN(C)Cc2ccncc2)OCCCC[C@H](C)O3)cc1	Env fusion inh 88.4[16.7 µM] (no result: MITF TRPM1 HTS, Wnt act)
COc1ccc(OCC(O)CNC(C)c2ccccc2)cc1 (stereo not drawn)	none
Cc1cc(C)c2c(N)c(C(=O)N/N=C/c3cccs3)sc2n1	Wnt act 45 (no result: INS-1E GSIS act, MITF TRPM1 HTS)
COc1ccc(CCNc2c3ccccc3nc3ccccc23)cc1OC	F508del corr 10 (no result: MITF TRPM1 HTS)
CCCC(=O)n1nc(-c2ccc(C)cc2)nc1NCc1ccco1	Wnt act 47
CN1CCN(C(=O)C[C@@H]2CC[C@@H]3[C@@H](COc4ccc(NC(=O)C5CCCCC5)cc4C(=O)N3C)O2)CC1	none (no result: MITF TRPM1 HTS, Wnt act)
O=C(Nc1nccs1)c1c(O)c2c([nH]c1=O)CCCC2	Wnt act 49.8
Cc1ccc(CNC(=O)Cn2c(=O)c3sccc3n(Cc3ccc([N+](=O)[O-])cc3)c2=O)cc1	INS-1E GSIS act 42 (no result: F508del corr)
CN(C)CC(=O)Nc1ccc2c(c1)[C@@H]1C[C@H](CC(=O)NCC3CC3)O[C@H](CO)[C@@H]1O2	none (no result: MITF TRPM1 HTS, Wnt act)
O=C(c1ccccc1)N1CC2(C1)[C@@H](c1ccccc1)[C@H](CO)N2CC1CC1	none (no result: Env fusion inh, MITF TRPM1 HTS, Wnt act)
Cc1ccc(-c2cc(C(=O)N3CCCCCC3)no2)cc1	Wnt act inconclusive
COc1ccc(S(=O)(=O)N2CC(C(=O)O)Oc3ccc(Cl)cc32)cc1 (stereo not drawn)	none
COc1ccc(CN(C)C[C@H]2OCCCC[C@H](C)Oc3ccc(NS(C)(=O)=O)cc3C(=O)N([C@H](C)CO)C[C@H]2C)cc1	none (no result: MITF TRPM1 HTS, Wnt act)
COc1ccc(O)c(C(=O)CC(=O)c2cccnc2)c1	Wnt act 34.1
CC1CCC(C(C)C)C(=O)/C1=C/c1ccc(N)cc1 (stereo not drawn)	MITF TRPM1 HTS 112, Wnt act 53
Cc1nc2ncnn2c(N2CCCC(C(=O)Nc3ccc4c(c3)CCC4)C2)c1C (stereo not drawn)	Env fusion inh 78.1 (no result: Wnt act, F508del corr)
CC1=CSC2=NC(=O)/C(=C\c3cccn3-c3ccc([N+](=O)[O-])cc3)C(=N)N12	INS-1E GSIS act 236.6 (no result: F508del corr)
CCc1c(C)nc2ncnn2c1N1CCC(C(=O)Nc2ccc(C)cc2)CC1	Env fusion inh inconclusive (no result: F508del corr)
CC(C)C[C@H]1CNC(=S)N1C[C@H]1CCCN1C[C@H](Cc1ccccc1)N1C[C@H](Cc2ccc(O)cc2)N(CC2CCCCC2)C1=S	none (no result: MITF TRPM1 HTS)
O=C(NCC1CCCO1)c1cc(-c2ccc(F)cc2)no1 (stereo not drawn)	Wnt act 38.8
O=C(Nc1ccc2c(c1)CCC2)Nc1ccccc1Cl	Wnt act 51 (no result: Env fusion inh)
O=c1cc(-c2ccccc2)oc2cc(O)c(O)c(O)c12	none (no result: Env fusion inh, MITF TRPM1 HTS)
CC(C)NC(=O)NCC[C@@H]1CC[C@H](NS(=O)(=O)c2ccccc2)[C@@H](CO)O1	none (no result: Env fusion inh, MITF TRPM1 HTS, Wnt act)
C[C@@H]1CN([C@H](C)CO)C(=O)c2cc(-c3cccc(C(=O)N(C)C)c3)cnc2O[C@H]1CN(C)S(=O)(=O)c1cccc(F)c1	none (no result: MITF TRPM1 HTS, Wnt act)
Cc1ccc(S(=O)(=O)N(C)C[C@H]2OCCCC[C@H](C)Oc3ccc(NC(=O)c4ccccc4)cc3C(=O)N([C@@H](C)CO)C[C@@H]2C)cc1	none (no result: MITF TRPM1 HTS, Wnt act)
COc1cccc(C#Cc2ccc3c(c2)O[C@H](CN(C)C(=O)c2ccccn2)[C@@H](C)CN([C@@H](C)CO)S3(=O)=O)c1	none (no result: MITF TRPM1 HTS, Wnt act)
COc1ccc2nc(SCc3ccccc3C)nc(C)c2c1	Wnt act inconclusive (no result: F508del corr)
Cc1ccnc(SCC(=O)c2ccc(Br)cc2)c1C#N	Wnt act 42.0 (no result: F508del corr)
CCN(CC(=O)Nc1cccc(OC)c1)c1ncnc2sc(C)c(C)c12	Env fusion inh 58 (no result: F508del corr)
CO[C@H]1CN(C)C(=O)c2ccc(NC(=O)Nc3cc(F)ccc3F)cc2OC[C@@H](C)N(C(=O)c2cnccn2)C[C@H]1C	none (no result: MITF TRPM1 HTS, Wnt act)
CC1CCCN(c2nc3ccsc3c(=O)s2)C1 (stereo not drawn)	Wnt act 53 (no result: INS-1E GSIS act, F508del corr)
CO[C@@]12[C@@H]3N[C@@H]3CN1C1=C(C(=O)C(N)=C(C)C1=O)[C@@H]2COC(N)=O	Env fusion inh 63, F508del corr 14 (no result: MITF TRPM1 HTS)
COc1ccccc1C(=O)Nc1ccc2c(C)cc(=O)oc2c1	MITF TRPM1 HTS 87.9, Wnt act 48.1
COC(=O)c1sc(-c2ccc(C(C)(C)C)cc2)cc1NC(=O)c1ccccc1C(=O)O	Wnt act 45.6 (no result: MITF TRPM1 HTS)
COc1ccc(C2C3=C(CC(C)(C)CC3=O)Oc3ncn(Cc4ccccc4)c(=N)c32)cc1 (stereo not drawn)	Env fusion inh 60.9 (no result: INS-1E GSIS act, Wnt act, F508del corr)
COc1ccc2cc3c(N)nn(C(=O)c4ccc(F)cc4)c3nc2c1	Env fusion inh 62.6
CC1(C)Cc2c(sc3nc(SCC(=O)NCc4ccco4)n(-c4ccccc4)c(=O)c23)CS1	none (no result: INS-1E GSIS act, Env fusion inh, Wnt act, F508del corr)
COc1cccc(S(=O)(=O)N(C)C[C@@H]2Oc3cc(C4=CCCC4)ccc3S(=O)(=O)N([C@@H](C)CO)C[C@@H]2C)c1	none (no result: MITF TRPM1 HTS, Wnt act)
COc1cccc(CN2C[C@@H]3N[C@H](C2)C3c2ccc(-c3cccc(C#N)c3)cc2)c1 (stereo partly drawn)	none (no result: Env fusion inh, MITF TRPM1 HTS, Wnt act)
COc1cc2c(cc1OC)C(C)N(C(=O)Nc1cc(C)cc(C)c1)CC2 (stereo not drawn)	F508del corr 13
COc1ccc(S(=O)(=O)N(C)C[C@@H]2Oc3ccc(NC(=O)NC4CCCCC4)cc3C(=O)N([C@@H](C)CO)C[C@H]2C)cc1	none (no result: Env fusion inh, MITF TRPM1 HTS, Wnt act)
O=C(NCC(=O)N(c1ccccc1)C(C(=O)NC1CCCCC1)c1cccnc1)c1cccs1 (stereo not drawn)	Env fusion inh 56
Cc1ccnc(NC(=O)c2ccc(S(=O)(=O)N3CCC(C)CC3)cc2)c1	MITF TRPM1 HTS 97, Wnt act 36
CCOC(=O)Cc1csc(NC(=O)c2cccc([N+](=O)[O-])c2)n1	INS-1E GSIS act 178.6
CC(C)OP(=O)(c1ccc(N(C)C)cc1)C(Nc1ccccc1)c1ccccc1 (stereo not drawn)	Env fusion inh 84.9
C=CCCC(=O)Nc1nc(C)c(-c2csc(Nc3cc(OC)ccc3OC)n2)s1	F508del corr 8.8
OCCCN=C1CCCc2c1[nH]c1ccc(Cl)cc21	Env fusion inh 57.3 (no result: INS-1E GSIS act)
CCc1nc2c(OCc3ccc(C(F)(F)F)cc3)cccn2c1N(C=O)Cc1ccc(OC)cc1	Env fusion inh 56 (no result: MITF TRPM1 HTS)
COc1ccc(-c2ccc(SCC(=O)c3cccs3)nn2)cc1OC	INS-1E GSIS act 42.9 (no result: F508del corr)
Cc1cc(C)c(C#N)c(OCC(=O)c2ccc(Br)cc2)n1	none (no result: Wnt act, F508del corr)
